PP5 inh: inhibitors of human protein phosphatase 5 (PP5); purified PP5c, OMFP substrate fluorescence; P53041; inhibition, % at 6.7 µM; 320,000 tested, 0.18% active;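 active = inhibition above the campaign's mean inhibition across all tested compounds plus 3 SD, cut at about 9.5% in these data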;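 note: 0% = DMSO only and 100% = 100 µM cantharidin control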
PP1 inh: blocks human PP1-alpha phosphatase, a PP5 counter-screen | purified PP1alpha, OMFP fluorescence | 320,000 tested, 0.9% active | inhibition, % at 6.7 µM;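 active = inhibition above the mean inhibition of all tested compounds plus 3 SD, computed separately for each screening campaign, cut at about 15% in these data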
PAFAH1B2 inh: inhibitors of human PAFAH1B2; recombinant PAFAH1B2, FP-rhodamine activity probe, fluorescence polarization; inhibition, % at 3.39 µM; 340,000 tested, 1.2% active; AID 492953;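 active = inhibition above the mean of all tested compounds plus 3 SD, cut at about 24% in these data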;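 note: 0% = enzyme with DMSO and 100% = wells lacking PAFAH1B2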
Target sequence (P68402 whole entry, looked up): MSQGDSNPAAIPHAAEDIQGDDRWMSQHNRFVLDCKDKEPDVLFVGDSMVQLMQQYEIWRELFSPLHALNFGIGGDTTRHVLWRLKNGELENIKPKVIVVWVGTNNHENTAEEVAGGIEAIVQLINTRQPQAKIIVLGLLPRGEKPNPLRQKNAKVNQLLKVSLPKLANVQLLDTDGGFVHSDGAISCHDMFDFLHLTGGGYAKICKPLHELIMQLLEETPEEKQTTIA
PAFAH1B3 FP inh: blocks human PAF acetylhydrolase 1B catalytic subunit 3 | 340,000 tested, 0.28% active | Q15102 | inhibition, % at 3.39 µM | recombinant PAFAH1B3, FP-rhodamine probe, fluorescence polarization;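 active = inhibition above the screen-wide average of all tested compounds plus 3 SD, cut at about 25% in these data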;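 note: 0% = enzyme with DMSO only and 100% = wells lacking PAFAH1B3 protein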
Target sequence (Q15102 whole entry, looked up): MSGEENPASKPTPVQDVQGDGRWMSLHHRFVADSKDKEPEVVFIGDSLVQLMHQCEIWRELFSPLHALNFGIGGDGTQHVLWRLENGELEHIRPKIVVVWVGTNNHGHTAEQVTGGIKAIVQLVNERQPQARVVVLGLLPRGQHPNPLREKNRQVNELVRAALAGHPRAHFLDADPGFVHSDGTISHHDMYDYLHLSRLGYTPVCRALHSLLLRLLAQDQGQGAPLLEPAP
pPAFAH inh: inhibitors of human plasma PAF acetylhydrolase (pPAFAH); Q13093; recombinant pPAFAH, FP-rhodamine probe fluorescence polarization; inhibition, % at 3.39 µM; 330,000 tested, 1.5% active;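 active = inhibition above the mean inhibition across the screen plus 3 SD, cut at about 25% in these data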;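 note: inhibitors block binding of the rhodamine activity-based probe so polarization drops; 0% = enzyme with DMSO and 100% = wells lacking pPAFAH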
PAFAH2 inh: inhibitors of human PAFAH2; 340,000 tested, 0.99% active; Q99487; inhibition, % at 3.39 µM; recombinant PAFAH2, FP-rhodamine activity probe, fluorescence polarization;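 active = inhibition above the mean over all tested compounds plus 3 SD, cut at about 30% in these data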;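 note: inhibitors block probe labeling of enzyme so polarization drops; 0% = enzyme with DMSO and 100% = wells lacking PAFAH2 protein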
PP5 inh confirm: PP5 (human) inhibition, confirmation; shares compounds with PP5 inh; Purified PP5, fluorogenic phosphatase substrate, fluorescence; inhibition, % at 6.7 µM; 460 tested, 22% active; AID 2331; in the data active = inhibition above about 9.5%
PP1 counter 3x: inhibits human PP1 phosphatase in PP5 counter-screen. inhibition, % at 6.7 µM. AID 2355. PP1 enzyme, fluorescent phosphatase substrate. 460 tested, 4% active. shares compounds with PP5 inh; in the data active = inhibition above about 16%
PP1 confirm: confirmation of human PP1 phosphatase inhibitors; 1,900 tested, 52% active; inhibition, % at 6.7 µM; shares compounds with PP1 inh; purified PP1alpha, OMFP substrate fluorescence; AID 2358;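 active = mean PP1 inhibition above a set limit taken from the earlier primary screen, cut at about 15% in these data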
PP5 inh counter: PP5 phosphatase inhibition, counter-screen for PP1 inhibitors; shares compounds with PP1 inh; purified PP5c, OMFP fluorescence; inhibition, % at 6.7 µM; 1,900 tested, 4% active;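 active = mean PP5 inhibition over triplicate wells above about 9.5% taken from the earlier PP1 screen, limit read from the data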
PAFAH1B3 confirm: PAFAH1B3 (human) inhibition, confirmed | shares compounds with PAFAH1B3 FP inh | recombinant PAFAH1B3, FP-Rh activity-based probe, fluorescence polarization | inhibition, % at 3.39 µM | 390 tested, 30% active;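 active = average inhibition over triplicate runs above the hit cutoff set in the earlier primary screen, cut at about 25% in these data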;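 note: 0% = enzyme with DMSO and 100% = wells lacking PAFAH1B3 protein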
* hit, by the source's call; . = no result shown. Sampled rows, rich in hits. Any-hit rate of the full collection: about 3.4%.

SMILES | PP5 inh | PP1 inh | PAFAH1B2 inh | PAFAH1B3 FP inh | pPAFAH inh | PAFAH2 inh | others
CC1([N+](=O)[O-])COP(=O)(NC2CCCC2)OC1 (stereo unspecified) | . | . | 5 | 6 | . | -7
CCN1C(=O)N(CC)C(=O)C2(Cc3ccccc3N3CCN(c4ccccc4)CC32)C1=O (stereo unspecified) | 0 | -1 | . | . | -2 | .
COCCCNC(=O)c1c(N)n(Cc2ccco2)c2nc3ccccc3nc12 | 0 | -2 | . | . | 12 | .
N=Cc1c(O)n(-c2ccc(C34CC5CC(CC(C5)C3)C4)cc2)c(=O)[nH]c1=O | 5 | 20* | 20 | -7 | 17 | 1 | PP1 confirm=22*;PP5 inh counter=4
Clc1ccc(C(c2ccc(Cl)cc2)n2cc[n+](CC(OCc3ccc(Cl)cc3Cl)c3ccc(Cl)cc3Cl)c2)cc1 (stereo unspecified) | 5 | 52* | 2 | 2 | 13 | 3 | PP1 confirm=35*;PP5 inh counter=9
CCCCNC(=O)c1c(N)n(CCCOC)c2nc3ccccc3nc12 | 5 | 5 | 8 | 13 | 13 | 5
CC(C)CCn1c(N)c(C(=O)NCc2cccs2)c2nc3ccccc3nc21 | 0 | -2 | 3 | 2 | 1 | 0
COC(=O)C12CCc3c(ccc4cc(OC)ccc34)C1=CC(=O)C2 (stereo unspecified) | . | . | 2 | 2 | . | -4
CN1CC(C(=O)c2cccc(C(F)(F)F)c2)C(c2ccc(Cl)cc2)C1 (stereo unspecified) | 3 | 4 | 14 | 14 | 6 | 6
O=C1CC(=O)N(Cc2ccccc2)C(=S)N1 | 2 | 6 | 31* | -2 | 2 | 3
CCCCCCC(C)(C)c1ccc([C@@H]2C[C@H](O)CC[C@H]2CCCO)c(O)c1 | 10* | 0 | 5 | 11 | 3 | 4 | PP5 inh confirm=4;PP1 counter 3x=4
C[C@@]12C(=O)OC(=O)[C@]1(C)C1CCC2O1 | 94* | 95* | 1 | 3 | 1 | -2 | PP1 confirm=93*;PP5 inh counter=93*
CCC(C)/C=C(C)/C=C/C1=CC2=C(Cl)C(=O)C(C)(OC(C)=O)C(=O)C2=CO1 (stereo unspecified) | 12* | 1 | 21 | 17 | 32* | 22 | PP5 inh confirm=7;PP1 counter 3x=6
CCCCC/C=C\C/C=C\C/C=C\C/C=C\CCCC(=O)Nc1ccc(O)cc1 | 3 | 0 | . | . | 36* | .
COc1ccc(Cn2c(N)c(C(=O)NCc3ccco3)c3nc4ccccc4nc32)cc1OC | 12* | 7 | -5 | 7 | 7 | -14 | PP5 inh confirm=44*;PP1 counter 3x=10
NC(N)=N/N=C/c1ccc(N(c2ccccc2)c2ccccc2)cc1 | 6 | 38* | 9 | 12 | 11 | 6 | PP1 confirm=25*;PP5 inh counter=-3
COC(=O)C1=C(c2ccc(OC(F)(F)F)cc2)C[C@@H]2CC[C@H]1N2C(=O)NCCOc1ccccc1Cl | 11* | 9 | 6 | 13 | -2 | 4 | PP5 inh confirm=6;PP1 counter 3x=4
COC(=O)C1=C(c2ccc(OC(F)(F)F)cc2)C[C@@H]2CC[C@H]1N2C(=O)NCCOc1ccccc1 | 8 | 3 | 5 | 7 | 7 | 5
COCCNC(=O)c1c(N)n(CCC(C)C)c2nc3ccccc3nc12 | 11* | 6 | 5 | 14 | 13 | 4 | PP5 inh confirm=23*;PP1 counter 3x=3
Cc1cc(/C=C2/C(=O)NC(=O)N(c3ccccc3)C2=O)c(C)n1-c1ccc(F)cc1 | 0 | 3 | 25* | -2 | 8 | 29
CC(C)OCCCNC(=O)c1c(N)n(Cc2cccs2)c2nc3ccccc3nc12 | 12* | 2 | -1 | -3 | 14 | -9 | PP5 inh confirm=15*;PP1 counter 3x=9
CCCCCCCCc1ccc(O)cc1 | 3 | 0 | 5 | 5 | 2 | 2
NC(N)=Nc1ccc2[nH]c3c(c2c1)C[C@@]1(O)[C@H]2Cc4ccc(O)c5c4[C@@]1(CCN2CC1CC1)C3O5 (stereo partly specified) | . | . | 1 | 10 | 3 | -1
Cc1ccc(S(=O)(=O)N(C)N=O)cc1 | 0 | -4 | -4 | 1 | 2 | 2
COC(=O)C1=C(c2ccc(OC(F)(F)F)cc2)C[C@@H]2CC[C@H]1N2C(=O)N1CCCCC1 | 4 | 3 | 2 | 11 | 2 | -4
SMILES | PP5 inh | PP1 inh | PAFAH1B2 inh | PAFAH1B3 FP inh | pPAFAH inh | PAFAH2 inh | others
CN1CC[C@@]2(C)c3cc(O)ccc3N(C)C2O1 (stereo partly specified) | 14* | 3 | 7 | 12 | 2 | 2 | PP5 inh confirm=26*;PP1 counter 3x=5
NC(=Nc1ccccc1)NN=Cc1c[nH]c2ccccc12 | . | . | 5 | 6 | . | 6
CCOC(=O)c1c(NS(=O)(=O)c2ccccc2)n(CCCOC)c2nc3ccccc3nc12 | 11* | 2 | 14 | 27* | 9 | -2 | PP5 inh confirm=9.9*;PP1 counter 3x=0;PAFAH1B3 confirm=10
CC(C)CNC(=O)c1c(N)n(Cc2ccc3c(c2)OCO3)c2nc3ccccc3nc12 | 12* | 7 | 9 | 12 | 6 | 13 | PP5 inh confirm=21*;PP1 counter 3x=3
N#CC1c2ccccc2-n2nncc2CN1S(=O)(=O)c1ccccc1 (stereo unspecified) | . | . | 1 | 11 | . | 2
C[C@]12CCC3C(CC[C@H]4C[C@@H](O)CC[C@]34C)C1CCC2=O (stereo partly specified) | . | . | 2 | 7 | -1 | -3
Cc1cc(/C=C2\C(=O)NC(=O)N(c3ccc(F)cc3)C2=O)c(C)n1-c1ccc(C(=O)O)cc1 | 5 | 1 | 1 | 6 | 4 | 0
CN1C(=O)N(C)C(=O)C2(Cc3cc(N)ccc3N3CCN(c4ccccc4F)CC32)C1=O (stereo unspecified) | 2 | 23* | . | . | 17 | . | PP1 confirm=32*;PP5 inh counter=1
C=CCN(CC=C)C(=O)CCN1CC1C (stereo unspecified) | . | . | 2 | 6 | . | 9
CCCN(CC1CC1)CC(O)c1ccccc1 (stereo unspecified) | -1 | -3 | 2 | 1 | 7 | -2
Cn1c(=O)c2c(nc(N/N=C/c3c(O)n(C4CCCCC4)c(=S)[nH]c3=O)n2C)n(C)c1=O | 4 | 1 | 29* | 16 | 9 | 10
O=c1[nH]c(O)c(/C=C2/C=CC(c3cc(Cl)ccc3Cl)=N2)c(=O)[nH]1 | -2 | 19* | 76* | 48* | 10 | 23 | PP1 confirm=47*;PP5 inh counter=-6

Assay outcomes deposited in PubChem BioAssay by The Scripps Research Institute Molecular Screening Center.
